Shown are actives, neighbours in structure and some others; about 3.9% of the full set was active somewhere.
NTMT1 inh: NTMT1 methyltransferase inhibition; Q9BV86; NTMT1 MTase-Glo SAH luminescence, purified enzyme; Potency, µM (series often up to 114 µM), inactives show top-dose activity change, negative = inhibition, hits mostly inhibitors; 59,000 compounds, 2.5% hits; AID 1645870;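 also: potency is read from the fitted curve at half-maximal effect; plate controls were DMSO vehicle for no effect and no enzyme for full effect; nearly all actives have a fitted effect of over 65% in size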
GALC G270D up: galactocerebrosidase G270D activity enhancement, cell-based; P54803; 145M-Twi-hGALC-G270D cells (Twitcher mouse brain line with human GALC G270D), HMU-beta-Gal fluorescence, 48 h; Potency, µM (doses to about 57.5 µM), hits mostly activators; 45,000 compounds, 0.1% hits; AID 1159614; also: potency is read from the fitted curve at half-maximal effect; 0% is about no effect; nearly all actives have a fitted effect of over 65% in size
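Live 145M-Twi cells (Twitcher mouse brain-derived, GALC-null) stably expressing human GALC-G270D, with a wild-type GALC line, were compound-treated. Residual GALC activity was then read as fluorescence from 0.1 mM final HMU-β-gal at pH 5.2; higher signal means activation.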
FH mod: Identification of activators of human fumarate hydratase by quantitative high-throughput screening; Fumarate hydratase, mitochondrial (Homo sapiens), P07954; FH coupled MDH/diaphorase resazurin fluorescence, 15 min; Potency, µM (doses to about 79.9 µM), without a hit: top-dose activity change, negative = inhibition, usual class: inhibitors; 54,000 compounds, 0.22% hits; AID 1347055, 2019; also: potency is read from the fitted curve at half-maximal effect; % is scaled to controls: 0 for no effect and ±100 for the full control effect; the screen sought activators but most active calls are inhibition curves; nearly all actives have a fitted effect of over 45% in size
Target sequence (P07954 whole entry, looked up): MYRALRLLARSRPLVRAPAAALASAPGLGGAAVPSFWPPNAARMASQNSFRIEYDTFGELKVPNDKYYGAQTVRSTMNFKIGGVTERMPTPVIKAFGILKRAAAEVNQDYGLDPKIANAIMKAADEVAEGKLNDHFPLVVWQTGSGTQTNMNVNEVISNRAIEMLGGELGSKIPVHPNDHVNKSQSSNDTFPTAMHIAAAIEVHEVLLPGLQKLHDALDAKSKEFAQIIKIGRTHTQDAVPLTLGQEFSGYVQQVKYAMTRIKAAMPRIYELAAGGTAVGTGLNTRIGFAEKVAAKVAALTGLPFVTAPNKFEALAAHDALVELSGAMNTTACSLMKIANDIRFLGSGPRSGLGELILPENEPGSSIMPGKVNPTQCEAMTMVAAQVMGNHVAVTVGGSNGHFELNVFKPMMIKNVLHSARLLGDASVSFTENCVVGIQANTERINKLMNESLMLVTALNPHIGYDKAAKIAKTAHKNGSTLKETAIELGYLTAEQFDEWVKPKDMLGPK
p53null 32C kill: selectivity test: cytotoxicity in p53 null cells, permissive temperature; H1299-neo p53 null cells, ATP luminescence, 24 h, 32C; 55,000 compounds, 0.62% hits; Potency, µM (series often up to 46.1 µM), for inactives: top-dose activity change, negative = cytotoxicity, most hits filed as cytotoxic;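 also: potency is read from the fitted curve at half-maximal effect; 0% = DMSO only and -100% = full killing by 100 µM tamoxifen; nearly all actives have a fitted effect of over 55% in size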
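Luminescent ATP readout gave cell viability of p53-null H1299-neo cells after a 24 h compound exposure at the permissive 32C. Titrations ran up to 46 uM, and AC50s were fitted with the standard Hill equation.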
p53null 39C kill: p53 null cell cytotoxicity, nonpermissive temperature | H1299 p53-null (neo) cells, 39C, ATPlite viability, 24 h | Potency, µM (highest dose often 46.1 µM), for the others: top-dose activity, negative = cell killing, most hits filed as cytotoxic | 55,000 compounds, 0.97% hits;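 also: potency is read from the fitted curve at half-maximal effect; 0% = DMSO only and -100% = full killing by 100 µM tamoxifen; nearly all actives have a fitted effect of over 50% in size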
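Temperature-shift cytotoxicity format: compound titrations on p53-null or A138V-expressing H1299 cells held 24 hr at 39C, cell ATP then measured, AC50 from Hill model.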
DRV1 agonist: activates human resolvin D1 receptor GPR32 | CHO-K1 GPR32 beta-arrestin PathHunter luminescence, 90 min; zero percent set by DMSO-only wells | activation, % at 76.9 µM | 48,000 compounds, 2.5% hits | O75388;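 active = activation of at least 60% and not above a set upper limit, about 1 call in 100 departs from these limits; inconclusive = activation of 40% to 60%, or above that upper limit; inactive = activation under 40%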; also: 0% is about no effect
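Agonism was scored by beta-Gal fragment complementation (chemiluminescent read, 1 h detection at ambient temperature) reporting beta-arrestin binding to GPR32 in engineered CHO-K1 cells. Compound treatment lasted 90 min at 37 C, normalized to a DMSO basal control.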
* = called active by the depositor; ! = a repeat was not active; [ ] = dose if it differs, or a comment. Unless noted, calls follow the shape of the dose curve; as a rule, active = well fitted curve in the direction sought with a large enough effect; inconclusive = small, poorly fitted or top-dose-only effect, or another doubt; inactive = no such curve, though single readings can be large; an effect the other way counts as inactive or inconclusive.

For CCS(=O)(=O)N1CCc2cc(C(=O)Nc3ccc(Br)cc3F)ccc21 the results were NTMT1 inh 89.1µM*, GALC G270D up inactive, FH mod -6.0%, p53null 32C kill -9.3%, p53null 39C kill -6.4% and DRV1 agonist 74.5*.
Screening CN1CCCN(C(=O)c2cccc(-c3ccc(C=C4C(=O)Nc5ccc(Cl)cc54)o3)c2)CC1 returned NTMT1 inh 7.08µM* and FH mod -3.0%[53.3 µM].
`COc1ccc(S(=O)(=O)Nc2cccc(-c3ccc(N4CCC(C)CC4)nn3)c2)cc1OC` gave p53null 32C kill 3.16µM*, p53null 39C kill 7.94µM* and DRV1 agonist -3.1.
`CC(C)(C)OC(=O)N1CCN(c2ccc(NCc3ncc(-c4ccc(C#N)cc4)s3)cc2)CC1` gave NTMT1 inh -1.3%[57.5 µM].
CC1CCN(S(=O)(=O)c2ccc(C(=O)Nc3sc4c(c3C(N)=O)CC(C)(C)NC4(C)C)cc2)CC1 was read as NTMT1 inh -18.7%, GALC G270D up inactive, FH mod -3.1%, p53null 32C kill 14.8%, p53null 39C kill 7.9% and DRV1 agonist -30.1.
`CCCCCCCCCCCCOCCO` gave NTMT1 inh 2.8%[57.5 µM], GALC G270D up inactive, FH mod -10.9%[53.3 µM] and DRV1 agonist 13.5.
`CCn1cc2nc(SCc3cccc(C(F)(F)F)c3)n(CCc3ccccc3)c(=O)c2n1` gave NTMT1 inh -4.9%, GALC G270D up inactive, FH mod 31.6µM*, p53null 32C kill 18.1%, p53null 39C kill 17.2% and DRV1 agonist -21.9.
C=C1[C@H](OC(C)=O)[C@H]2[C@@H](OC(=O)c3ccccc3)[C@@H](C)C[C@]2(O)[C@@H](OC(C)=O)[C@H](C)/C=C/C(C)(C)C(=O)[C@H](OC(C)=O)[C@H]1OC(C)=O was read as NTMT1 inh -2.2%[12.6 µM] and FH mod 1.0%[20.6 µM].
COC(=O)c1ccc(C2C=C(c3ccc(Cl)cc3)Nc3nc4ccccc4n32)cc1 (stereo not drawn) was read as NTMT1 inh 3.7%, GALC G270D up inactive, FH mod -25.2%, p53null 32C kill 10µM*, p53null 39C kill 10µM* and DRV1 agonist -8.1.
`CC(=O)O[C@@](C)(C(=O)/C=C/C(C)(C)O)[C@H]1[C@H](O)C[C@@]2(C)[C@@H]3CC=C4[C@@H](C=C(O)C(=O)C4(C)C)[C@]3(C)C(=O)C[C@]12C` gave NTMT1 inh -12.5%[29.8 µM] and FH mod -0.3%[53.3 µM].
`CCOC(=O)c1c(NC(=O)c2ccc(S(=O)(=O)N3CCCC(C)C3)cc2)sc2c1CC(C)(C)NC2(C)C` (stereo not drawn) gave NTMT1 inh 10.1%, GALC G270D up inactive, FH mod -6.0%, p53null 32C kill -11.8%, p53null 39C kill 25.0% and DRV1 agonist 120.1*.
`Cc1ccc(S(=O)(=O)N(CC(O)Cn2c3ccccc3c3ccccc32)c2cccc(C(N)=O)c2)cc1` (stereo not drawn) gave NTMT1 inh 1.3%, GALC G270D up inactive, FH mod inconclusive, p53null 32C kill 14.4%, p53null 39C kill inconclusive and DRV1 agonist 85.6*.
For CC(C)(O)c1coc(S(=O)(=O)NC(=O)Nc2c3c(cc4c2CCC4)CCC3)c1 the results were NTMT1 inh 17.4%.
CC(=O)Nc1sc2c(c1-c1ccc(N(C)C)cc1)CCNC2 was read as NTMT1 inh 14.1µM*.
Cc1cc(F)ccc1S(=O)(=O)Nc1cc2c(C(=O)O)c(C)oc2c2ccccc12 was read as NTMT1 inh 3.7%, GALC G270D up inactive, FH mod 15.8µM*, p53null 32C kill 9.8%, p53null 39C kill 18.6% and DRV1 agonist 6.1.
Cc1ccccc1C(=O)Nc1nc2nc(-c3ccccc3)cc(=O)n2[nH]1 was read as NTMT1 inh 10.6%, GALC G270D up inactive, FH mod 4.5%, p53null 32C kill -10.5%, p53null 39C kill -28.4% and DRV1 agonist 11.4.
For CCOC(=O)c1[nH]c(C)c(C(=O)NCCc2ccccc2)c1C the results were NTMT1 inh -21.2%, GALC G270D up inactive, FH mod -2.6%, p53null 32C kill -11.0%, p53null 39C kill -0.3% and DRV1 agonist 84.6*.
For Cc1ccc(S(=O)(=O)c2nc(-c3ccco3)oc2SCC(=O)c2ccc(Cl)cc2)cc1 the results were NTMT1 inh -5.1%, GALC G270D up inactive, FH mod -14.4%, p53null 32C kill 27.6%, p53null 39C kill inconclusive and DRV1 agonist -13.0.
For Cc1ccc(NS(=O)(=O)c2cn(C)c(C)n2)c(Br)c1 the results were NTMT1 inh 7.9%, GALC G270D up inactive, FH mod 2.3%, p53null 32C kill -2.6%, p53null 39C kill 2.1% and DRV1 agonist 34.7.
`CCCCCCC[N+](CC)(CC)CCCCc1ccc(Cl)cc1` gave NTMT1 inh inconclusive, GALC G270D up inactive, FH mod 2.3%[53.3 µM] and DRV1 agonist 86.6*.
`COc1ccc(NC(=O)Nc2nnc(C)s2)cc1` gave NTMT1 inh -0.8%, GALC G270D up inactive, FH mod -5.5%, p53null 32C kill -20.4%, p53null 39C kill -48.0% and DRV1 agonist -11.5.
`Cc1c(C(=O)O)[nH]c2c1C(=O)CC(c1ccco1)C2` (stereo not drawn) gave NTMT1 inh -2.6%[57.5 µM].
Cc1cccc(NS(=O)(=O)c2ccc3[nH]c(=O)[nH]c3c2)c1C was read as NTMT1 inh 2.5%, GALC G270D up inactive, FH mod -22.4%, p53null 32C kill 1.7%, p53null 39C kill -13.1% and DRV1 agonist 13.3.
Screening C#Cc1cccc(Nc2ncnc3cc(OCCOC)c(OCCO)cc23)c1 returned NTMT1 inh 35.5µM* and FH mod 3.3%[53.3 µM].
Screening CCOc1ccc(CN2CCc3nc(N4CCN(c5ncccn5)CC4)ncc3C2)cc1OC returned NTMT1 inh -1.6%, GALC G270D up inactive, FH mod -3.7%, p53null 32C kill 9.0%, p53null 39C kill -10.5% and DRV1 agonist -20.8.
For COc1ccccc1-c1cc(Nc2cccc(CS(N)(=O)=O)c2)ncn1 the results were NTMT1 inh 35.5µM* and FH mod 7.2%.
Screening Cc1ccc(-c2nc3nc(C)cc(Nc4ccccc4O)n3n2)cc1 returned NTMT1 inh 8.9%, GALC G270D up inactive, FH mod 0.5%, p53null 32C kill -22.9%, p53null 39C kill inconclusive and DRV1 agonist 72.0*.
